Test results as given in the supplement of paper PMC10849652.
The full data set covers some 7,900 targets. This sample favours those with a hit. About 0.6% of all pairs of compound and target were hits. Values without a mark were called inactive.

What was measured:
Assay in all cases: log2 fold change, soluble protein after heating vs DMSO (PISA); higher = thermal stabilisation; K562 cells, 10 uM, 30 min; active = over 0.2 and 3.5 SD of the protein, either way, in both replicates (recomputed)
saracatinib = compound: CN1CCN(CCOc2cc(OC3CCOCC3)c3c(Nc4c(Cl)ccc5c4OCO5)ncnc3c2)CC1 [saracatinib]
How it was run: (§1)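 K562 cells at 2×10^6 cells/mL were treated for 30 min with 10 μM compound, and aliquots were heated for 3 min over 48°C-58°C before pooling. Extraction used PBS with 0.5% NP-40 at 4°C, and soluble protein was the supernatant after 21,000xg for 90 min, measured by TMTpro 16plex LC-MS/MS with channel sums equalised. Thermal stability values, relative to control samples and from duplicates, are log2 fold changes.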

sotrastaurin = compound: CN1CCN(c2nc(C3=C(c4c[nH]c5ccccc45)C(=O)NC3=O)c3ccccc3n2)CC1 [sotrastaurin]
How it was run: as §1

alvocidib = compound: CN1CC[C@H](c2c(O)cc(O)c3c(=O)cc(-c4ccccc4Cl)oc23)[C@H](O)C1 [alvocidib]
How it was run: as §1

Tubastatin A = compound: CN1CCc2c(c3ccccc3n2Cc2ccc(C(=O)NO)cc2)C1 [Tubastatin A]
How it was run: as §1

[1] = compound: CNC(=O)C1=CC=CC=C1NC2=NC(=NC=C2Cl)NC3=C(C=C(C=C3)N4CCOCC4)OC
How it was run: as §1

defactinib = compound: CNC(=O)c1ccc(Nc2ncc(C(F)(F)F)c(NCc3nccnc3N(C)S(C)(=O)=O)n2)cc1 [defactinib]
How it was run: as §1

rucaparib = compound: CNCc1ccc(-c2[nH]c3cc(F)cc4c3c2CCNC4=O)cc1 [rucaparib]
How it was run: as §1

[2] = compound: CNc1nc(-c2ccc3c(N)n[nH]c3c2)cc(N2C[C@@H](C(=O)NC3CCCCC3)CC[C@H]2C)n1
How it was run: as §1

encorafenib = compound: COC(=O)N[C@@H](C)CNc1nccc(-c2cn(C(C)C)nc2-c2cc(Cl)cc(NS(C)(=O)=O)c2F)n1 [encorafenib]
How it was run: as §1

[3] = compound: COC(=O)[C@H](CCSC)NC(=O)C1=C(C=C(C=C1)NC[C@H](CS)N)C2=CC=CC=C2
How it was run: as §1

UniProt O75976, sequence (O75976 whole entry, looked up): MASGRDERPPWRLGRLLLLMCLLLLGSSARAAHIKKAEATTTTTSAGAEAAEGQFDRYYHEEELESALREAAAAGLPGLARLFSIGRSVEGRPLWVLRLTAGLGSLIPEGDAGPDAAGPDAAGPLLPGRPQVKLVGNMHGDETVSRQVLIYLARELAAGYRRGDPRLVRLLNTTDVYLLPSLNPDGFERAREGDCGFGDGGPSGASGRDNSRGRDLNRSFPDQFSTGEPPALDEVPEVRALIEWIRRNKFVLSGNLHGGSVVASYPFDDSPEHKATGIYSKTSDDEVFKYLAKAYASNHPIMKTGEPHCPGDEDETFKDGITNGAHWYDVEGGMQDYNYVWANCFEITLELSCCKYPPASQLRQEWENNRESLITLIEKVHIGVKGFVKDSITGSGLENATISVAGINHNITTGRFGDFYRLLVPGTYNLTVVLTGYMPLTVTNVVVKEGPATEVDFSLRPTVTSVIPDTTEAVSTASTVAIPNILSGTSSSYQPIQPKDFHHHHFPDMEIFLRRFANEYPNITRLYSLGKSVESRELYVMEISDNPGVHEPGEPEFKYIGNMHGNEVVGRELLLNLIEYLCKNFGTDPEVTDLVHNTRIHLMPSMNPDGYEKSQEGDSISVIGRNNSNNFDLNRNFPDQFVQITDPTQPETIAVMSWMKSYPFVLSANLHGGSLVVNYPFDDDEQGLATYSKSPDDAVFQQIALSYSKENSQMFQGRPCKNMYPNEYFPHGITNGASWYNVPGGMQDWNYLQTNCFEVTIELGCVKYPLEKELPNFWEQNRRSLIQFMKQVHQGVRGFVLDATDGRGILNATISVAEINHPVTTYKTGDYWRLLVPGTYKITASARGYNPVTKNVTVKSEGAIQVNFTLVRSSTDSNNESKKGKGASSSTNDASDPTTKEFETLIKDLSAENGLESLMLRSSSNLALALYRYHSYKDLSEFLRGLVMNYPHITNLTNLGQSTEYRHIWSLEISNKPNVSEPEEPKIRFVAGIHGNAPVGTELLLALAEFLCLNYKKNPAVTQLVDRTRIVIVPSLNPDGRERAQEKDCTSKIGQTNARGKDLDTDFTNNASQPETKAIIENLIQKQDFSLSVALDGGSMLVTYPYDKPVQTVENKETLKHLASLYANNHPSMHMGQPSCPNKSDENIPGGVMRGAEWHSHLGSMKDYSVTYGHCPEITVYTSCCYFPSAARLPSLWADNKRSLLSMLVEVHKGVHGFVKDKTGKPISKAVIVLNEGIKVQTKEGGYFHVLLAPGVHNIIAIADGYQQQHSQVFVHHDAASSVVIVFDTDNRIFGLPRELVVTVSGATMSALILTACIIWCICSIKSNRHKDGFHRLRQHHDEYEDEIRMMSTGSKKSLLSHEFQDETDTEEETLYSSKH
UniProt Q9H444, sequence (Q9H444 whole entry, looked up): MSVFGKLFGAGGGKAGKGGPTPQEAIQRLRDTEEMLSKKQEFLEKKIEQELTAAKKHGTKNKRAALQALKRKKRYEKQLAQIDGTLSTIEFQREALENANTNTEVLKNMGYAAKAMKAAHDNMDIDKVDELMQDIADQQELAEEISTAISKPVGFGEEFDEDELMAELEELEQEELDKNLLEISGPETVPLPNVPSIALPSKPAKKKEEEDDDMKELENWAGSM
UniProt P08962, sequence (P08962 whole entry, looked up): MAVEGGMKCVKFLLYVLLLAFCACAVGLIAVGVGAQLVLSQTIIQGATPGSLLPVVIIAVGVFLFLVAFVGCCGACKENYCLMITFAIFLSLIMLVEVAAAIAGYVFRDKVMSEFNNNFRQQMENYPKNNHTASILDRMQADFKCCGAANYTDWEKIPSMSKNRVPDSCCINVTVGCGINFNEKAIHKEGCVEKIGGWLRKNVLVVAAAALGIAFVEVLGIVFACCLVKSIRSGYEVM
UniProt P42575, sequence (P42575 whole entry, looked up): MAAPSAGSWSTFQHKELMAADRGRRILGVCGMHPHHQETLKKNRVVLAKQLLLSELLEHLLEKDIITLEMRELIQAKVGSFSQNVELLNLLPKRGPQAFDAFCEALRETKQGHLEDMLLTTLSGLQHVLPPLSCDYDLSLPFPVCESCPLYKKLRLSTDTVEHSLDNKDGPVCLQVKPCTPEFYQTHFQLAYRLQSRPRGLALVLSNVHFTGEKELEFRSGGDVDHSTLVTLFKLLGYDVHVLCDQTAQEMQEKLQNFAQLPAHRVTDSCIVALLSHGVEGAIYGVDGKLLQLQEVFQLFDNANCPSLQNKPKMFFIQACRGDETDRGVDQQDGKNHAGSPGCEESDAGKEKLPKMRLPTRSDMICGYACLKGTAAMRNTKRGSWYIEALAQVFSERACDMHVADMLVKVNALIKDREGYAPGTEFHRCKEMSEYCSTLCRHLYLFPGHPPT
UniProt P21127, sequence (P21127 whole entry, looked up): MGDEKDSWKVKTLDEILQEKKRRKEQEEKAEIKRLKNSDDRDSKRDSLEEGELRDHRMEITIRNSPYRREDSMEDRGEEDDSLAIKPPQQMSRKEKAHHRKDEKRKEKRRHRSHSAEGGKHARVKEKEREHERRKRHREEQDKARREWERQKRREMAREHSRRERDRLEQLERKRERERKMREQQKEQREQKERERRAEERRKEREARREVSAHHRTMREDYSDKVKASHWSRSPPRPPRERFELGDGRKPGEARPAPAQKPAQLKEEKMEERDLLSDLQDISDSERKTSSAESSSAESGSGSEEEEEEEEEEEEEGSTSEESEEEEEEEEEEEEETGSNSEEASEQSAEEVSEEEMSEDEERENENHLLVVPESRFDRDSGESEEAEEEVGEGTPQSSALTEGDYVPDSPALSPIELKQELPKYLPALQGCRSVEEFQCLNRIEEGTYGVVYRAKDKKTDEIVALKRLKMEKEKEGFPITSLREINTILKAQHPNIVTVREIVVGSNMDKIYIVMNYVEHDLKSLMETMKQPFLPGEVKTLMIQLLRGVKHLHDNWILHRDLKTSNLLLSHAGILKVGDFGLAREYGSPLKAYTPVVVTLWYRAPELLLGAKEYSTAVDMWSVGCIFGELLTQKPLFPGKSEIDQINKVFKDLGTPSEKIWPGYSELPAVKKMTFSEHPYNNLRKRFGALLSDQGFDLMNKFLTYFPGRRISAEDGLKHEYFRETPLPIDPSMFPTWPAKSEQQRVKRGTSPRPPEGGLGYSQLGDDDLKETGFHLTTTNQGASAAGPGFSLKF
UniProt P00915, sequence (P00915 whole entry, looked up): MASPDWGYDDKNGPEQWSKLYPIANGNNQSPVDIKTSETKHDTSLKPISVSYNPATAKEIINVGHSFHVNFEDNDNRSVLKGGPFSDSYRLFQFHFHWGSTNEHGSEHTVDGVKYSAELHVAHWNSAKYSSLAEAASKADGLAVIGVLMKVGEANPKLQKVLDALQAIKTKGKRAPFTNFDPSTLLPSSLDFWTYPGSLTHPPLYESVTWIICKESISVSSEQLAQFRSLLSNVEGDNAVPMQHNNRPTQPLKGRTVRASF
UniProt O76031, sequence (O76031 whole entry, looked up): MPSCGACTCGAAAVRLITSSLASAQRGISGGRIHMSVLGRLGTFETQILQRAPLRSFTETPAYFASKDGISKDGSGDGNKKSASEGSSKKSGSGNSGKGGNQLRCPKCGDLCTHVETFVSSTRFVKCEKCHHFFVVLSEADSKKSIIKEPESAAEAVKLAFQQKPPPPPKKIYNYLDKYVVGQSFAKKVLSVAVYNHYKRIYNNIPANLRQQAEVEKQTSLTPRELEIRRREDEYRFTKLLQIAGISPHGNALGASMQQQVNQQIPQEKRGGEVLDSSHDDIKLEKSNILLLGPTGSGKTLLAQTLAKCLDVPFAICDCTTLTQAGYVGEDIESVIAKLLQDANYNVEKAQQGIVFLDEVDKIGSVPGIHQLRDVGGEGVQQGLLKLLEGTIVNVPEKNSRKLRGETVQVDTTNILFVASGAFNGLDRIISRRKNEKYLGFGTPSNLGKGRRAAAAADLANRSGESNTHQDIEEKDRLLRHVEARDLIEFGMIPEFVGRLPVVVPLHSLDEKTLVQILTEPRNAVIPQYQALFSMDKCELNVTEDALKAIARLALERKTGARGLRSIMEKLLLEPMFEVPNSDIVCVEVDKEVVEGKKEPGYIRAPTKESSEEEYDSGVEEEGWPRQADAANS
UniProt Q9Y6K0, sequence (Q9Y6K0 whole entry, looked up): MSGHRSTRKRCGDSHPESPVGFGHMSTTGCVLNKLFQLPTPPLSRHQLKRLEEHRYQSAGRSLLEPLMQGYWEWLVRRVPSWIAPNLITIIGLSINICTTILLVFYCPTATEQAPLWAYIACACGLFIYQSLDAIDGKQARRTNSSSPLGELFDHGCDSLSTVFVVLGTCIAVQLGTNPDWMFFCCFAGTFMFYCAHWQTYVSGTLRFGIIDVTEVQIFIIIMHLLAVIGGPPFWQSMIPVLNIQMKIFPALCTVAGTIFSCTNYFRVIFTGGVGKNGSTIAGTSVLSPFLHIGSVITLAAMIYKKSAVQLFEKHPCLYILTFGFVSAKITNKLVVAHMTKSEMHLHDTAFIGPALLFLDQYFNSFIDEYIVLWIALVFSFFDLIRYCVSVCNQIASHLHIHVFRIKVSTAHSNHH
UniProt Q9UBY8, sequence (Q9UBY8 whole entry, looked up): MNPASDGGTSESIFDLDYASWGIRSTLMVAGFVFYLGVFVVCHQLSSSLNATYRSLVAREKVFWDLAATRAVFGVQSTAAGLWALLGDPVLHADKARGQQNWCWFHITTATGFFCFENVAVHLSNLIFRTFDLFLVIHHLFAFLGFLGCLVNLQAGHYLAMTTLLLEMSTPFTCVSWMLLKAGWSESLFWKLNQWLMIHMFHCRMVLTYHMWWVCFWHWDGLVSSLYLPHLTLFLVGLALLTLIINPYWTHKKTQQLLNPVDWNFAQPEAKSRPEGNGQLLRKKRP
UniProt P45973, sequence (P45973 whole entry, looked up): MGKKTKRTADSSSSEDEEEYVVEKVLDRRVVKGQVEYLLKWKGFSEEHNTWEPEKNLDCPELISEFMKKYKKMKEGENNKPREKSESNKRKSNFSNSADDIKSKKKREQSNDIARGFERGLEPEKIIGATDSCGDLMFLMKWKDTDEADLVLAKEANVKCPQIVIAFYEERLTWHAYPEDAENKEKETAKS

Target | log2 fold change (saracatinib) | log2 fold change (sotrastaurin) | log2 fold change (alvocidib) | log2 fold change (Tubastatin A) | log2 fold change [1] | log2 fold change (defactinib) | log2 fold change (rucaparib) | log2 fold change [2] | log2 fold change (encorafenib) | log2 fold change [3]
CLN8 (UniProt Q9UBY8) | 0.073 | 0.107 | 0.061 | -0.225 | 0.022 | -0.062 | -0.061 | -0.292 | -0.117 | 0.05
CLPX (UniProt O76031) | 0.014 | 0.014 | 0.039 | 0.025 | -0.016 | -0.027 | 0.034 | -0.038 | -0.013 | -0.01
COX20 isoform 2 (UniProt Q5RI15) | 0.005 | 0.008 | -0.025 | -0.062 | -0.028 | -0.017 | 0.044 | -0.025 | -0.108 | 0.009
CDK6 (UniProt Q00534) | 0.002 | -0.005 | 0.01 | 0.022 | 0.016 | -0.029 | 0.065 | -0.02 | 0.011 | 0.004
COPS8 (UniProt Q99627) | -0.013 | -0.052 | -0.071 | -0.025 | -0.039 | -0.03 | -0.015 | 0.018 | 0.011 | -0.021
CHMP4B (UniProt Q9H444) | 0.021 | -0.061 | 0.017 | -0.024 | -0.026 | -0.017 | 0.02 | -0.019 | -0.055 | 0.054
CA1 (UniProt P00915) | 0.014 | -0.001 | -0.095 | -0.013 | 0.009 | -0.057 | -0.036 | -0.016 | -0.002 | 0.004
CHD4 isoform 2 (UniProt Q14839) | -0.006 | -0.25 | -0.135 | 0.03 | 0 | -0.247 | 0.043 | 0.041 | 0.133 | 0.017
CEPT1 (UniProt Q9Y6K0) | 0.015 | 0.033 | 0.029 | 0.042 | 0.001 | -0.005 | -0.126 | -0.056 | 0.052 | -0.056
CHCHD2 (UniProt Q9Y6H1) | 0 | -0.031 | 0.027 | -0.058 | 0.087 | -0.002 | -0.065 | -0.049 | -0.01 | 0.061
CCNT1 (UniProt O60563) | -0.005 | -0.173 | -0.221 | 0.075 | -0.086 | -0.213 | 0.044 | 0.043 | 0.163 | 0.002
CHAMP1 (UniProt Q96JM3) | 0.103 | -0.007 | -0.139 | -0.036 | -0.064 | -0.104 | 0.053 | -0.001 | 0.048 | 0.049
CNDP2 (UniProt Q96KP4) | -0.016 | -0.003 | -0.062 | -0.226 (active) | -0.014 | -0.006 | -0.041 | 0.028 | 0.001 | 0.124
CLINT1 isoform 3 (UniProt Q14677) | 0.083 | 0.041 | 0.061 | -0.036 | 0.185 | 0.035 | 0.109 | -0.06 | -0.059 | 0.012
CDK11B (UniProt P21127) | -0.039 | 0.035 | 0.157 | 0.137 | -0.098 | -0.162 | -0.323 | -0.052 | 0.077 | -0.039
CALCOCO2 isoform 4 (UniProt Q13137) | -0.03 | -0.127 | 0.033 | 0.037 | 0.012 | 0.017 | -0.044 | -0.034 | 0.076 | 0.021
CLUH, A0A494C0R8 | -0.037 | -0.058 | -0.009 | -0.088 | 0.09 | -0.068 | 0.16 | 0.138 | 0.032 | 0.102
CDC42BPB (UniProt Q9Y5S2) | -0.089 | -0.152 | 0.009 | 0.055 | 0.021 | -0.119 | 0.146 | -0.046 | -0.029 | -0.032
CPSF7 isoform 3 (UniProt Q8N684) | 0.006 | 0.026 | -0.018 | 0.032 | -0.071 | 0.014 | 0.033 | -0.014 | -0.014 | -0.044
CASP2 (UniProt P42575) | -0.1 | -0.048 | -0.084 | 0.082 | 0.037 | -0.08 | -0.006 | 0.053 | 0.133 | -0.005
CSTF2 (UniProt P33240) | -0.02 | 0.105 | 0.045 | -0.064 | -0.023 | 0.023 | 0.034 | -0.092 | -0.08 | -0.028
CBX5 (UniProt P45973) | -0.04 | -0.001 | -0.115 | 0.078 | -0.026 | -0.205 | -0.022 | 0.043 | 0.009 | -0.012
CPD (UniProt O75976) | -0.047 | -0.011 | -0.007 | 0.03 | -0.002 | -0.026 | 0.017 | -0.006 | 0.042 | 0.012
CDK19 (UniProt Q9BWU1) | 0.006 | 0.035 | 0.585 (active) | -0.104 | -0.209 | 0.046 | 0.345 | 0.03 | -0.086 | -0.005
CIT isoform 4 (UniProt O14578) | -0.044 | -0.033 | 0.001 | 0.074 | 0.054 | -0.034 | -0.202 | -0.055 | -0.025 | -0.001
CPSF6 isoform 2 (UniProt Q16630) | -0.014 | 0.031 | -0.128 | 0.015 | -0.217 | -0.009 | 0.016 | 0.008 | -0.043 | 0.007
CD63 (UniProt P08962) | 0.021 | 0.017 | 0.01 | -0.005 | 0 | -0.006 | -0.018 | -0.01 | 0.049 | 0.015
CBR1 (UniProt P16152) | 0.02 | -0.005 | -0.098 | -0.059 | 0.011 | -0.041 | -0.01 | -0.003 | -0.024 | 0.004
CAVIN1 (UniProt Q6NZI2) | -0.065 | -0.053 | 0.101 | 0.159 | -0.015 | 0.226 | 0.098 | 0.119 | 0.122 | 0.034
